Inhibition data for seven molecules are collected here from ChEMBL document CHEMBL1961873, “Compounds: GSK PKIS; Assays: Nanosyn kinase panel” (2012).

The structures appear in SMILES notation.

The inhibition is the change of the read-out against control, counted positive when it falls.

In test [1] the target is RAC-alpha serine/threonine-protein kinase (Homo sapiens) (UniProt P31749). To be noted: at 0.1 µM.
Test [2] shares this target. The conditions noted are these: at 1 µM.
In test [3] the target is RAC-beta serine/threonine-protein kinase (Homo sapiens) (UniProt P31751). To be noted: at 0.1 µM.
RAC-beta serine/threonine-protein kinase (Homo sapiens), sequence (P31751 whole entry): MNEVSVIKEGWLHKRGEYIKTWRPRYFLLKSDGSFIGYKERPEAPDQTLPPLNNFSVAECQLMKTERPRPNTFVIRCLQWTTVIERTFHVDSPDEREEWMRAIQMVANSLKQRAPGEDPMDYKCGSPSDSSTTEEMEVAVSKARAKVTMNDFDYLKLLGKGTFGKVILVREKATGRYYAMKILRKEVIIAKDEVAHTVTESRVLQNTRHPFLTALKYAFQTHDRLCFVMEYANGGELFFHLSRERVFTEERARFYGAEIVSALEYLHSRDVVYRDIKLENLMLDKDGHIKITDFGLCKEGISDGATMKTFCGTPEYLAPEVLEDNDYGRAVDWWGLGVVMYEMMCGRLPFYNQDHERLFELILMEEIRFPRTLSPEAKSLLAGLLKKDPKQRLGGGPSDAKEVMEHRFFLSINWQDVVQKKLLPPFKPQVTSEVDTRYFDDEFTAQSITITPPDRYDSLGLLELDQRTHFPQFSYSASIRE
Test [4] has the same target. The conditions noted are these: at 1 µM.
Test [5] addresses RAC-gamma serine/threonine-protein kinase (Homo sapiens) (UniProt Q9Y243). To be noted: at 0.1 µM.
The target is the same in test [6]. To be noted: at 1 µM.
Test [7] concerns the target G protein-coupled receptor kinase 6 (Homo sapiens) (UniProt P43250). To be noted: at 0.1 µM.
The target is the same in test [8]. The conditions noted are these: at 1 µM.
Test [9] has as its target T1, Rhodopsin kinase GRK7 (Homo sapiens) (UniProt Q8WTQ7).
T1 sequence (whole entry): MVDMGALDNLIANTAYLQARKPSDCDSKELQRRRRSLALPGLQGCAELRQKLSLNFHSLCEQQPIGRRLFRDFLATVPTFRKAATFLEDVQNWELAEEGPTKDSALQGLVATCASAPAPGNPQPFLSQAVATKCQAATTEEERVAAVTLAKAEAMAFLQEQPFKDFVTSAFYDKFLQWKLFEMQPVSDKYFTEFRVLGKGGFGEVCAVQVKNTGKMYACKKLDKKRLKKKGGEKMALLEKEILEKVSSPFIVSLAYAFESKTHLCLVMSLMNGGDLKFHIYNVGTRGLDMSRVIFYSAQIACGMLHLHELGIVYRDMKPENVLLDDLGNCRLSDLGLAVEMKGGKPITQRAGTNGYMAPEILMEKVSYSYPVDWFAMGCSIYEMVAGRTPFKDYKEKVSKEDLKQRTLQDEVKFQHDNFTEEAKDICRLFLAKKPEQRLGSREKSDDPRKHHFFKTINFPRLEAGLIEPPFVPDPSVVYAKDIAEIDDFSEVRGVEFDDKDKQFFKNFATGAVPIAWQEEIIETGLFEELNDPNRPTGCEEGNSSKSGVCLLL
The conditions noted are these: at 0.1 µM.

The target in test [10] is T1, Rhodopsin kinase GRK7 (Homo sapiens). The conditions noted are these: at 1 µM.
For test [11], the target named is Serine/threonine-protein kinase MRCK alpha (Homo sapiens) (UniProt Q5VT25). To be noted: at 0.1 µM.
Test [12] shares this target. The conditions noted are these: at 1 µM.
The target in test [13] is Serine/threonine-protein kinase MRCK beta (Homo sapiens) (UniProt Q9Y5S2). To be noted: at 0.1 µM.
Serine/threonine-protein kinase MRCK beta (Homo sapiens), sequence (Q9Y5S2 whole entry): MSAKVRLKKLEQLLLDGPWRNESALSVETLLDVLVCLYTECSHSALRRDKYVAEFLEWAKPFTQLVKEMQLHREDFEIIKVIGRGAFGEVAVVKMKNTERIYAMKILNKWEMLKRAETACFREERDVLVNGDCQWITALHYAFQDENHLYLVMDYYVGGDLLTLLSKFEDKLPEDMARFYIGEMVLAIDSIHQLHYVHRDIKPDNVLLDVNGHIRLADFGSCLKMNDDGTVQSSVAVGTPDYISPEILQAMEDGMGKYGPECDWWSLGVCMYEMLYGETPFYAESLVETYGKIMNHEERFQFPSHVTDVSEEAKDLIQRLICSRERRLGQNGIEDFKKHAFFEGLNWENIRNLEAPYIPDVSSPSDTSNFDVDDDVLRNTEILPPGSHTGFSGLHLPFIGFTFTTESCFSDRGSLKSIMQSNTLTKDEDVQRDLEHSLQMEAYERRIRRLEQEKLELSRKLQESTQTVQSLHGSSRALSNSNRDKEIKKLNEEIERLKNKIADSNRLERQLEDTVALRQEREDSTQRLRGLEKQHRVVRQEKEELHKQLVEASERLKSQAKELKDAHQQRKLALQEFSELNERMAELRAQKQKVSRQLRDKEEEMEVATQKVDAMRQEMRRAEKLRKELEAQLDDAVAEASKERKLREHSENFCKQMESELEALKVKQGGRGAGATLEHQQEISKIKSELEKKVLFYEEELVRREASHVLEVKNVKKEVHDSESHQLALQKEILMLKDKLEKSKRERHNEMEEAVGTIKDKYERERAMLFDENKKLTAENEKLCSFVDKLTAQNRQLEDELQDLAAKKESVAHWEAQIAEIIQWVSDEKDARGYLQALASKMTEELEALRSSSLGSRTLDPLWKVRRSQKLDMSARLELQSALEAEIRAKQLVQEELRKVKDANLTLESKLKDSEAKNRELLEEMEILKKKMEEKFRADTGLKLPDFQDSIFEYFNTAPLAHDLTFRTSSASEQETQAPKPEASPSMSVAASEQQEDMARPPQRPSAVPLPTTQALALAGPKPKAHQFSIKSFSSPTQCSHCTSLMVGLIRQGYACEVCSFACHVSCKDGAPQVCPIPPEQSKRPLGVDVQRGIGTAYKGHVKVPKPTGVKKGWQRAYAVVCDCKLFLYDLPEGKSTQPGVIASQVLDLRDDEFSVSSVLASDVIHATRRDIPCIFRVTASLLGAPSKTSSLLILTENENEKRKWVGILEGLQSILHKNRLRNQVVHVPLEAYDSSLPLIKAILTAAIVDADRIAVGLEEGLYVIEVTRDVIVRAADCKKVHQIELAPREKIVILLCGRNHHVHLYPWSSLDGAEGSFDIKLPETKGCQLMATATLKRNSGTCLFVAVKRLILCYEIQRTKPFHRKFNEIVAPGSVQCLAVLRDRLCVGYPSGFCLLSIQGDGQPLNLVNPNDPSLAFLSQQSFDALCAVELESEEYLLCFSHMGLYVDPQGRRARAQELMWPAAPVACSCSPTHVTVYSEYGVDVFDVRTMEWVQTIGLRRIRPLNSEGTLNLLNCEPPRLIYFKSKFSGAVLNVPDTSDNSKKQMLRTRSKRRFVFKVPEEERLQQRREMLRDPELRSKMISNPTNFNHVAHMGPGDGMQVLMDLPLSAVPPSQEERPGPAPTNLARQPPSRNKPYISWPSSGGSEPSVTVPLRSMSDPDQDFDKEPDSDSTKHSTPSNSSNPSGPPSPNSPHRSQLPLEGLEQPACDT
The target is the same in test [14]. To be noted: at 1 µM.
The target of test [15] is Ribosomal protein S6 kinase alpha-5 (Homo sapiens) (UniProt O75582). To be noted: at 0.1 µM.
Ribosomal protein S6 kinase alpha-5 (Homo sapiens), sequence (O75582 whole entry, looked up): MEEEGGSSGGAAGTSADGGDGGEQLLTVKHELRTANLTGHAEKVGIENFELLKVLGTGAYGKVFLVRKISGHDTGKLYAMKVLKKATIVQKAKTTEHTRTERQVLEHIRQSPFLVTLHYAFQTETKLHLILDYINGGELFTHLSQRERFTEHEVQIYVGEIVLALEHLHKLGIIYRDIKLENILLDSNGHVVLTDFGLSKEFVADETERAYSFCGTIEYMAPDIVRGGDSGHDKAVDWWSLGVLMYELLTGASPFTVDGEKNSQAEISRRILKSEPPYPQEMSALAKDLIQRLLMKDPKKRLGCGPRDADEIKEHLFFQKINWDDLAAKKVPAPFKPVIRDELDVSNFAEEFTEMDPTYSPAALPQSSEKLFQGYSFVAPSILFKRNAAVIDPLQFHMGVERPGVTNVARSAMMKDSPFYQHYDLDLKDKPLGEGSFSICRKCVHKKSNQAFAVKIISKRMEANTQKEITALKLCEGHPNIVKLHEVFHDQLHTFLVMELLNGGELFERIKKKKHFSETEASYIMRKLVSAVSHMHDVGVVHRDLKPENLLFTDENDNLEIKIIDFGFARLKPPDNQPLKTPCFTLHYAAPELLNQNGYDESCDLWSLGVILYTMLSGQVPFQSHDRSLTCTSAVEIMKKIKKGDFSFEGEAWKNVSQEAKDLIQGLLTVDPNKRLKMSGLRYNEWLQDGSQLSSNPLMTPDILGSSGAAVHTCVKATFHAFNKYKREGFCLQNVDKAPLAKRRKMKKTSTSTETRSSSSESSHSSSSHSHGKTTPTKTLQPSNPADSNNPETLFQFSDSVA
Test [16] shares this target. To be noted: at 1 µM.
Test [17] has as its target Ribosomal protein S6 kinase alpha-4 (Homo sapiens) (UniProt O75676). The conditions noted are these: at 0.1 µM.
Test [18] has the same target. The conditions noted are these: at 1 µM.
Test [19] concerns the target Ribosomal protein S6 kinase beta-1 (Homo sapiens) (UniProt P23443). To be noted: at 0.1 µM.
The target is the same in test [20]. To be noted: at 1 µM.

Ribosomal protein S6 kinase alpha-4 (Homo sapiens), sequence (O75676 whole entry, looked up): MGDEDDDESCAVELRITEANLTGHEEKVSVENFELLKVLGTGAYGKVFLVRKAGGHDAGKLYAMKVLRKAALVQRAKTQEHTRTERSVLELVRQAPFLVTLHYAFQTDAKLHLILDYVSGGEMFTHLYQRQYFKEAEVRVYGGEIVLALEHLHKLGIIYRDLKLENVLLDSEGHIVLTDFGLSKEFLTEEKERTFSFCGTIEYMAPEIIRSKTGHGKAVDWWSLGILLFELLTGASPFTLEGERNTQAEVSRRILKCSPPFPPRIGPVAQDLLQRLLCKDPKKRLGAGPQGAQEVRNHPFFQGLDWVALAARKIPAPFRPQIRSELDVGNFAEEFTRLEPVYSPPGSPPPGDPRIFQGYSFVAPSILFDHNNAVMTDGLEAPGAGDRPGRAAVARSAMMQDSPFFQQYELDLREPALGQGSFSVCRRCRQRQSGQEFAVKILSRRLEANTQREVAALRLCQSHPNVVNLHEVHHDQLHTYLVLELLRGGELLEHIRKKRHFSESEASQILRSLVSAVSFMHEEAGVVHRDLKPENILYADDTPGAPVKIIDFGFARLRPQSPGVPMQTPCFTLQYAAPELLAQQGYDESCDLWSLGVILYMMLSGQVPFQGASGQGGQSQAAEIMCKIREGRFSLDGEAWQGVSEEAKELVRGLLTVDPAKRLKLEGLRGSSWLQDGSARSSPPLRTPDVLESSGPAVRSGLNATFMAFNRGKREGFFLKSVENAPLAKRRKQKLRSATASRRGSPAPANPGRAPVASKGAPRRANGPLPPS
Ribosomal protein S6 kinase beta-1 (Homo sapiens), sequence (P23443 whole entry, looked up): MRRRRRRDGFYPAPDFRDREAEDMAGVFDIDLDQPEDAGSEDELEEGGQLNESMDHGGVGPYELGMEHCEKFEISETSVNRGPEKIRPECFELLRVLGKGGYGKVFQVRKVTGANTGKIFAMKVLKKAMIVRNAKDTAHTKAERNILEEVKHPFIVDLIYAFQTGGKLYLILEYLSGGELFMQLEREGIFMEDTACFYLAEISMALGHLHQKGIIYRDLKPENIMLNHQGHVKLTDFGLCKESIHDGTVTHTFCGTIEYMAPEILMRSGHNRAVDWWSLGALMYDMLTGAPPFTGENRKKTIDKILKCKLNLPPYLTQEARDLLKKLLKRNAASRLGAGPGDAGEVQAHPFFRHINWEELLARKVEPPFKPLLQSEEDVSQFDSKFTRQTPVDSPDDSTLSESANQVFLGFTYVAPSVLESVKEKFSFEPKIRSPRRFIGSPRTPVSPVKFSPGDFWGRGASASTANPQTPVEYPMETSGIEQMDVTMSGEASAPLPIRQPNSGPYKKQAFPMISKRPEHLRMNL
RAC-gamma serine/threonine-protein kinase (Homo sapiens), sequence (Q9Y243 whole entry): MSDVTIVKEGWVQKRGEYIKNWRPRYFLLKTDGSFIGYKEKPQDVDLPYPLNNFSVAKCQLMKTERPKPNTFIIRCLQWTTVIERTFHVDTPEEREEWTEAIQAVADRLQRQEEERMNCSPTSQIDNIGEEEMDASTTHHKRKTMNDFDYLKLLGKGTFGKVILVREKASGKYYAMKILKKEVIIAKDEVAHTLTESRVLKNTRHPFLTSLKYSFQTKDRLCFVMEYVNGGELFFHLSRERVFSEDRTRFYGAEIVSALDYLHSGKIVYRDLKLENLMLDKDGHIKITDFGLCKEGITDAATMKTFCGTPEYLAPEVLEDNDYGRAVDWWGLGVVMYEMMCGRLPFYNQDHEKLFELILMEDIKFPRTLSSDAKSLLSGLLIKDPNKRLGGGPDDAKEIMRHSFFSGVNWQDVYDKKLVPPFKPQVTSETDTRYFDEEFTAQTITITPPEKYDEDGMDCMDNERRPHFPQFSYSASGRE

Take `CN(c1ccc(NC(=O)Nc2c(Cl)cccc2Cl)cc1)c1ccnc(Nc2cccc(CS(C)(=O)=O)c2)n1`: the inhibition was 0.48% in [1]; 1.09% in test [2]; 0.5% in test [3]; 2.1% in test [4]; 3.21% in test [5]; -0.15% in test [6]. The inhibition in test [7] is 3.24%; in test [8], 3.8%; in [9], 3.79%; in test [10] it was 1.55%; in [11] it was 1.56%; in test [12] it was 2.97%. The inhibition came out at 0.43% in test [13]; 0.92% in test [14]; 2.92% in test [15]; 4.25% in test [16]; 2.24% in test [17]; 4.1% in [18]. Besides, the inhibition is -1.3% in test [19] and 2.4% in [20].

As to `Fc1ccc(-c2ncn(C3CCNCC3)c2-c2ccnc(Oc3ccc(F)c(F)c3)n2)cc1`, the inhibition in test [1] was -3%; in test [2], -3.59%; in test [3], -3.3%; in [4] it was -2.56%; in [5] it was -2.6%; in [6], -1.9%. Further, the inhibition was -0.72% in [7]; 2.05% in test [8]; 9.11% in [9]; 1.73% in test [10]; -3.08% in test [11]; -2.58% in [12]. Besides, the inhibition is -0.68% in [13]; -0.35% in test [14]; 0.54% in [15]; -0.7% in [16]; 3.37% in test [17]; 4.69% in test [18]. The inhibition in test [19] is 0.73%; in [20], 0.63%.

As to `NS(=O)(=O)c1ccc(Nc2cc(-c3ccc(O)c(F)c3)n[nH]2)cc1`, the inhibition is -3.05% in test [1]; -2.1% in [2]; -3.37% in test [3]; -1.69% in test [4]; -3.06% in test [5]; -2.28% in [6]. For the same molecule, the inhibition is -2.35% in test [7]; -0.57% in test [8]; -9.14% in test [9]; -0.64% in [10]; -0.79% in [11]; 0.17% in test [12]. For the same molecule, the inhibition in test [13] is 0.18%; in [14], 0.15%; in test [15], -1.17%; in [16] it was 8.77%; in test [17], -0.21%; in test [18], 8.93%. Further, the inhibition in test [19] was -2.09%; in test [20], 4.29%.

`Fc1ccc(-c2c(-c3ccncc3)nc3n2CCS3)cc1`: the inhibition in [1] is -3.71%; in test [2] it was -2.76%; in test [3], -2.67%; in [4], -1.63%; in [5] it was -3.31%; in [6] it was -0.46%. Further, the inhibition in test [7] came to 5.32%; in test [8] it was 4.18%; in test [9] it was 2.86%; in test [10], 7.9%; in test [11], 1.61%; in [12] it was 5.14%. In addition, the inhibition in test [13] came to 2.15%; in test [14], 9.93%; in test [15], 3.9%; in [16], 8.14%; in test [17], 4.42%; in [18], 8.86%. Further, the inhibition in [19] came out at 0.97%; in [20] it was 2.52%.

Turning to `COc1ccc2cc(-c3c(-c4ccncc4)nc(-c4ccc([S+](C)[O-])cc4C)n3C)ccc2c1` (stereo not given), the inhibition was -0.62% in test [1]; -0.09% in test [2]; -0.6% in test [3]; -0.29% in [4]; 0.09% in test [5]; 1.08% in test [6]. In addition, the inhibition is 2.06% in test [7]; -0.69% in test [8]; -2.36% in test [9]; -0.96% in [10]; -1.8% in test [11]; 1.91% in [12]. Moreover, the inhibition was 0.22% in test [13]; 1.15% in [14]; -7.06% in [15]; -6.22% in test [16]; -0.04% in test [17]; -0.04% in test [18]. Also, the figures for the inhibition in test [19] and in [20] were 0.21% and 0.05%, respectively.

On to `c1ccc(-c2n[nH]cc2-c2ccnc(-c3ccc(OCCN4CCOCC4)cc3)c2)nc1`, for which the inhibition in test [1] was -0.28%; in [2], 0.23%; in test [3], -0.23%; in [4] it was -0.3%; in [5], -0.26%; in [6] it was 0.6%. The inhibition in [7] was -5.07%; in test [8], -7.11%; in test [9], 1.66%; in [10], -0.22%; in test [11], 6.85%; in test [12] it was -2.76%. Further, the inhibition stood at 7.67% in test [13]; 5.68% in test [14]; 3.06% in test [15]; 1.22% in test [16]; 3.23% in test [17]; 3.34% in test [18]. Also, the inhibition is 2.04% in [19] and 1.17% in test [20].

For `C/C(Nc1ccc(S(N)(=O)=O)cc1)=C1/C(=O)Nc2ccccc21`, the inhibition in [1] was -0.64%; in test [2], -1.45%; in test [3] it was -3.63%; in [4], -0.17%; in test [5], -2.53%; in test [6], -0.18%. Further, the inhibition was -0.76% in test [7]; 9.44% in test [8]; -7.29% in test [9]; 2.76% in test [10]; -0.23% in [11]; 0.16% in [12]. The inhibition in test [13] turned out to be 0.47%; in test [14] it was 3.4%; in [15], 0%; in [16] it was 8.47%; in [17], 1.38%; in [18], 17.7%. Further, the figures for the inhibition in [19] and in test [20] were -1.96% and 2.17%, respectively.
